Experimental data as given in PubChem BioAssay (NCATS).
Inconclusive results are not listed. The source made the active and inactive calls. The call rests on the fitted dose curve; in most records, active means well fitted inhibition curve with a large enough effect in the repeat runs; inconclusive means weak or mixed curves; inactive means flat fitted curve, though single readings scatter.

These compounds were tested against Cytochrome P450 2D6 (Homo sapiens) (UniProt P10635) (assay: Cytochrome P450 family 2 subfamily D member 6 (CYP2D6) small molecule antagonists: luciferase biochemical (cell-free) qHTS assay (AID 1645840; further: nearly all actives have a fitted effect of over 55% in size)). Conditions: P450-Glo CYP2D6 enzyme, luciferin luminescence, 1 h; series mostly up to 57.4 µM; activity change, negative = inhibition: at the top concentration.
Description: National Center for Advancing Translational Sciences [NCATS] Assay Overview: Cytochrome P450 (CYP) enzymes are membrane-bound hemeproteins that play a key role in metabolism of drugs and xenobiotics. Assaying the effect of chemicals on CYP isozymes is useful to minimize the adverse drug reactions and toxicities in drug development process. Chemical compounds were tested for their effect on CYP enzyme activities by using P450-Glo (TM) screening systems (Promega Corporation, Madison, WI). These systems provide a luminescent method containing proluciferin substrates and are converted to luciferin products by CYP isozymes. The luciferin products formed are detected with a luciferin detection reagent, and the amount of light produced is proportional to CYP activity. P450-Glo (TM) CYP2D6 screening system (Catalog. No. V9890) was used to detect the compounds that interfere in CYP2D6 activity.
Assay Protocol Summary: Two ul of enzyme-substrate mix was dispensed into medium binding white/solid 1536-well plates (Greiner Bio-One North America Inc., Monroe, NC) using a Flying Reagent Dispenser (FRD, Aurora Discovery, San Diego, CA). […] The assay plates were incubated at room temperature for 10 min. Then 2 ul of NADPH regeneration solution was added to each well of the assay plates using an FRD and incubated at room temperature for 1 h. The reaction was stopped by adding 4 ul of detection reagent using an FRD and after 20 min incubation at room temperature, the luminescence signal was measured using a ViewLux plate reader (Perkin Elmer, Shelton, CT). Data were expressed as relative luminescence units.
On the % scale 0 is the no-effect control and ±100 the full control effect; potency means the concentration at half of the fitted maximal effect.

Sequence of Cytochrome P450 2D6 (Homo sapiens) (P10635 whole entry, looked up): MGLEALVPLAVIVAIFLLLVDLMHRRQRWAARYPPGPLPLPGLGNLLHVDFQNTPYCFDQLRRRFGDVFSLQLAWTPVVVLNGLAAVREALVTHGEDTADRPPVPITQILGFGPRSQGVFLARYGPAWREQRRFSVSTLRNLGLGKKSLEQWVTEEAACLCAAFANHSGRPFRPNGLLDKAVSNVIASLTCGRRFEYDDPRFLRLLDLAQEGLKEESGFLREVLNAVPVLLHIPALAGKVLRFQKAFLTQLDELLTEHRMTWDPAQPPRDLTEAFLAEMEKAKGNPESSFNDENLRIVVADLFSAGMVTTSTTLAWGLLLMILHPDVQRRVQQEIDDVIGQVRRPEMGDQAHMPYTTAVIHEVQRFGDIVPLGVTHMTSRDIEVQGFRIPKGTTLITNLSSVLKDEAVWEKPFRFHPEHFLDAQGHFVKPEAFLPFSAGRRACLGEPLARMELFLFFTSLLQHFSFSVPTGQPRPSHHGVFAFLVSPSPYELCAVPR

| SMILES | activity change, negative = inhibition | Potency |
| --- | --- | --- |
| CCOc1ccc(C(NC(=O)c2cc(OC)c(OC)c(OC)c2)c2cc(Cl)c3cccnc3c2O)cc1 (stereo not given) | 6.6% (inactive) | – |
| CCOc1ccc(-c2nonc2NC(=O)c2oc3c(C)c(C)ccc3c2C)cc1OCC | 17.2% (inactive) | – |
| C=CC1=C(C(=O)O)N2C(=O)[C@@H](NC(=O)/C(=N\OCC(=O)O)c3csc(N)n3)[C@H]2SC1 | 2.72% (inactive) | – |
| CC(O)CNC(=O)C(=O)Nc1c2c(nn1-c1ccc(Cl)cc1)CSC2 (stereo not given) | -15.8% (inactive) | – |
| CCCOCc1cc(CN2CCN(c3ccccc3OC)CC2)c(O)c2ncccc12 | – | 13.5 µM (active) |
| C=C(C)[C@H]1CC=C(C)CC1 | 16.5% (inactive) | – |
| CCC(=O)N1CCc2cc(S(=O)(=O)NC(Cc3ccccc3)C(=O)NCc3cccc(OC)c3)ccc21 (stereo not given) | – | 12 µM (active) |
| COC(=O)c1cnc(N2CCN(c3ccc(OC)cc3)CC2)c2ccccc12 | -13.6% (inactive) | – |
| O=C(CSc1nnc(-c2cccc(F)c2)c(-c2cccc(F)c2)n1)NC1CCCCC1 | -8.72% (inactive) | – |
| COc1ccc(CN(C2CCCCC2)[S+](=O)([O-])c2ccc(C)cc2)cc1OC | -24.1% (inactive) | – |
| CCOc1ccc(CNC(=O)Cn2c(=O)c3cccn3c3ccc(F)cc32)cc1 | 10.6% (inactive) | – |
| Cc1ccc(Cn2c(SCC(=O)NCc3ccccc3)nc3ccsc3c2=O)cc1 | – | 6.01 µM (active) |
| COc1ccc(-c2n[nH]c3c2cnc2cc(OC)c(OC)cc23)cc1 | -0.675% (inactive) | – |
| Cc1ccccc1CNC(=O)CCCn1c(=O)c2cccn2c2cccnc21 | – | 8.49 µM (active) |
| COc1ccc(NC(=O)CSc2nc(-c3cccs3)cc(C(F)(F)F)n2)cc1OC | 9.56% (inactive) | – |
| CC(=O)Nc1ccc(C)cc1-c1nc2ccccc2n(CC(=O)Nc2cc(Cl)ccc2C)c1=O | – | 0.338 µM (active) |
| C[S+](=O)([O-])Nc1ccc(-c2ccc3nc(-c4cccc(OC(F)(F)F)c4)[nH]c3c2)cc1 | 15% (inactive) | – |
| CCOC(=O)c1cc(S(=O)(=O)N2CCN(c3cc(Cl)ccc3C)CC2)[nH]n1 | – | 26.8 µM (active) |
| O=C(O)C1CSC(C(=O)O)N1 (stereo not given) | 7.78% (inactive) | – |
| C=Cc1ccc(Cn2c(SCC(=O)N3CCN(c4ccc(F)cc4)CC3)nc3ccccc32)cc1 | -7.65% (inactive) | – |

| SMILES | activity change, negative = inhibition | Potency |
| --- | --- | --- |
| NC(=O)C(c1ccccc1)(c1ccccc1)[C@H]1CCN(CCc2ccc3c(c2)CCO3)C1 | – | 0.0425 µM (active) |
| O=C(CCCCCn1c(=O)c2sccc2n(CC(=O)Nc2cccc(Cl)c2)c1=O)NCc1ccc2c(c1)OCO2 | – | 0.0268 µM (active) |
| CCOc1ccccc1CNC(=O)C1CCN(S(=O)(=O)c2c(C)noc2/C=C/c2ccccc2F)CC1 | -2.65% (inactive) | – |
| CCCCCCCCC=CCCCCCCCC(=O)NCCOC(=O)CC(C(=O)O)S(=O)(=O)O (stereo not given) | – | 13.5 µM (active) |
| Cc1ccc(CNC(=O)C2CCN(S(=O)(=O)c3c(C)noc3/C=C/c3ccccc3F)CC2)o1 | -27.3% (inactive) | – |
| COc1ccc(CCNc2nc(SCc3ccccc3F)nc3ccccc23)cc1OC | – | 0.151 µM (active) |
| COc1ccc(CNC(=O)Cn2c(SCC(=O)Nc3ccc(C)c(C)c3)nc3ccccc32)cc1 | 0.948% (inactive) | – |
| COCCCNC(=O)C(=O)Nc1c2c(nn1-c1cccc(Cl)c1)CSC2 | 10.1% (inactive) | – |
| CCN1CCN(CCCNC(=O)c2cc3c(s2)-c2c(C)cccc2OC3)CC1 | – | 10.7 µM (active) |
| COc1ccc(NC(=O)C2=C(C)Nc3nc(SCc4ccccc4C)nn3C2c2cc(OC)c(O)c(OC)c2)cc1 (stereo not given) | 18.4% (inactive) | – |
| Cc1ccc(C2=CC(c3ccccc3C)n3c(nc4ccccc43)N2)cc1 (stereo not given) | – | 9.52 µM (active) |
| CCOc1ccc(CNC(=O)Cn2c(=O)c3cccn3c3ccc(F)cc32)cc1OC | 14.6% (inactive) | – |
| O=C(CSc1nc(-c2ccc(F)cc2)nc2c1Cc1ccccc1O2)Nc1cccc(C(=O)O)c1 | 15.1% (inactive) | – |
| COCCOc1nc(N)c2[nH]c(=O)n(Cc3ccc(C(=O)O)cc3)c2n1 | 3.25% (inactive) | – |
| Nc1c(-c2nc(-c3ccc4c(c3)OCO4)cs2)c2ccccn2c1C(=O)c1ccccc1 | 6.1% (inactive) | – |
| COc1ccc(CC(=O)NCC(c2cccs2)S(=O)(=O)c2ccc(Cl)cc2)cc1 (stereo not given) | – | 6.01 µM (active) |
| O=C(CSc1nc2ccsc2c(=O)n1Cc1ccccc1F)NCc1ccccc1Cl | – | 2.68 µM (active) |
| CCN(CC)S(=O)(=O)c1ccc2c(c1)nc(CN(C)C(=O)Nc1cccc(Cl)c1)n2C | – | 26.8 µM (active) |
| Cc1ccc(Nc2nc3ccccc3c3nnc(C)n23)c(C)c1 | -4.92% (inactive) | – |
| Cc1noc(/C=C/c2cccs2)c1S(=O)(=O)N1CCC(C(=O)NCc2ccc(Cl)cc2)CC1 | – | 2.39 µM (active) |
